From the OligoGym collection come the findings set out here.
Also: reference of the scale not given here.

The target in one experiment is RAET1E. The experiment is described as follows: pooled miR-30 sensor sort-seq; sequence = guide strand. The note with it: shRNA.
In turn, TATCTGAAGCATTTACTGGTGA came in with a sensor-assay potency score (higher = more potent) of 0.282.

TTCCATGTCTCCTTGATCTTAC: the sensor-assay potency score (higher = more potent) was -0.262.

As for TTACTGGTGACACTGTCGGTTC, the sensor-assay potency score (higher = more potent) is -0.629.

In turn, TTTACTGGTGACACTGTCGGTT yielded a sensor-assay potency score (higher = more potent) of 0.119.

Turning to TCATGATTAATTACTGTCCAGG, the sensor-assay potency score (higher = more potent) is -0.855.

With TTGACAAAACATCTCGACTTGC, the sensor-assay potency score (higher = more potent) is -0.439.

TTGTTGTCACTGTTGTACTGAA: the sensor-assay potency score (higher = more potent) is -0.561.

Turning to TTCACGTTGACAAAACATCTCG, the sensor-assay potency score (higher = more potent) was -0.11.

For TTCATGATTAATTACTGTCCAG, the sensor-assay potency score (higher = more potent) was -0.655.

With TTTGATGTCACAAAGGAGCATC, the sensor-assay potency score (higher = more potent) was -0.244.

The sequence TTGACCATGTTGTTGTCACTGT registered a sensor-assay potency score (higher = more potent) of 0.253.

As to TTTATAGTGAAGTTGAAGCAAA, the sensor-assay potency score (higher = more potent) is -1.04.

For a further experiment, the target named is RAI2. The experiment is described as above. The note with it: shRNA.
Consider TCGGATTGAGCTCTGGTGCGGA, for which the sensor-assay potency score (higher = more potent) is -0.201.

Take TTTAACTTTATGCTCCGGTTTT: the sensor-assay potency score (higher = more potent) is -1.48.

For TTGAGCTCTGGTGCGGAGCTTC, the sensor-assay potency score (higher = more potent) is -0.528.

In the case of TTCAGAACTCTGAGGCACCGGG, the sensor-assay potency score (higher = more potent) was -0.474.

On to TTTCTTTAACTTTATGCTCCGG, for which the sensor-assay potency score (higher = more potent) is -0.775.

In the case of TTTATAAAACCAATGCACCTTT, the sensor-assay potency score (higher = more potent) is -0.626.

TCAGCCTTGACTTCGCCGCTGG: the sensor-assay potency score (higher = more potent) is -0.358.

TTTTCAGCCTTGACTTCGCCGC: the sensor-assay potency score (higher = more potent) was -0.377.

Turning to TTCTTTAACTTTATGCTCCGGT, the sensor-assay potency score (higher = more potent) amounted to 0.268.

For the sequence TTGAAGGAGAAGTTTTTGGTGG, the sensor-assay potency score (higher = more potent) was -0.107.

As to TTGTTGTGGATGGTACTGGAGG, the sensor-assay potency score (higher = more potent) is -0.912.

Turning to TCGACAGAGACAATGACCTTGG, the sensor-assay potency score (higher = more potent) is -0.196.

A further experiment concerns the target RANBP9. The description is as above. The following applies: shRNA.
On to TTCGGTGTCACAATCTTCCATT, for which the sensor-assay potency score (higher = more potent) is -0.713.

For TAGTAGACTGAATGCATCCTTC, the sensor-assay potency score (higher = more potent) was -0.448.

For the sequence TTGCTTGCAGCTCTCGTCCAAA, the sensor-assay potency score (higher = more potent) is -0.93.

For the sequence TTTCTTTCAAGTAAACTTGGGT, the sensor-assay potency score (higher = more potent) is -0.134.

Regarding TAACAGGATAACTGTCTTGAGA, the sensor-assay potency score (higher = more potent) is -1.15.

TAATTCTTCTAGAACGGTCTGG: the sensor-assay potency score (higher = more potent) was 0.443.

With TAGCTGAACTTGTCCTTCGGGC, the sensor-assay potency score (higher = more potent) is -0.541.

On to TTGGACTACTAAAAGGTCGAGG, for which the sensor-assay potency score (higher = more potent) is -0.167.

Take TTTTGTATCATGGTCTGCCATT: the sensor-assay potency score (higher = more potent) is -1.46.

Regarding TACTACAACTTTCAAAACCTGA, the sensor-assay potency score (higher = more potent) is -0.44.

TAACTGTCTTGAGACTTTGGAC: the sensor-assay potency score (higher = more potent) is -0.743.

The target in another experiment is RANGAP1. The experiment is described as above. The following applies: shRNA.
On to TTTCCGGTGACATTCGGTCAGA, for which the sensor-assay potency score (higher = more potent) is -1.19.

TTAGGGTCCAGAATCTTCCGTG gave a sensor-assay potency score (higher = more potent) of 0.289.

As for TCACATCTTTAGCATCTTCTGC, the sensor-assay potency score (higher = more potent) is -0.932.

The sequence TAGGAAGGCAGAGACCACCTTC came in with a sensor-assay potency score (higher = more potent) of 0.359.
